# In PubChem BioAssay AID687014 (The Scripps Research Institute Molecular Screening Center, 2013):
# “And” between values parts separate entries of the source, which are not always exact repeats. Identical values can stand only once. About 6,800 (1.8%) of roughly 370,000 compounds were called active. Shown is part of a subset that was picked to be rich in actives. Unmarked numbers belong to inactive results.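 Rule for the calls: active = activation above a cutoff set at the mean of all screened compounds plus 3 SD (cut at about 10% in these data); inactive = the rest.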
# System: Nuclear hormone receptor DAF-12 (Heterodera glycines), GAL4 fusion
# Assay: hgDAF-12 GAL4 fusion reporter activation – cell-based, luminescence, HEK293, UAS-luciferase, primary screen (AID 687014);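 note: 0% = DMSO wells and 100% = sodium butyrate wells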
# Conditions: HEK293 GAL4-hgDAF12 UAS-luciferase reporter, agonist luminescence; at 6.8 µM; stronger effect = higher value; normalized to butyrate control
row,Compound,activation
1,COC(=O)[C@H](Cc1ccccc1)NC(=O)Nc1ccc(S(N)(=O)=O)cc1,-0.11%
2,Cc1cc(NS(=O)(=O)c2ccc(NC(=O)CSc3nnc(-c4ccc(C(C)(C)C)cc4)n3Cc3ccco3)cc2)nc(C)n1,0.44%
3,O=C(Nc1ccc2ccccc2c1)Nc1ccc2snnc2c1,1.18%
4,COc1ccc2nc(-c3ccccn3)ccc2c1,14.8% (active)
5,O=C(CCc1nnc(CCCCc2ccccc2)o1)NC(c1cccnc1)C(F)(F)F (stereo unspecified),1.64%
6,O=C(NC1CCCC1)C(c1ccccn1)N(C(=O)c1csnn1)C1CCCC1 (stereo unspecified),-0.77%
7,Cn1nc(-c2ccccc2)c(CSc2cccc(Cl)c2)c1Cl,-1.11%
8,Cc1cc(C)cc(NC(=O)NC2CCCCCCC2)c1,5.46%
9,COc1cc(/C=C/C(=O)O)cc(S(=O)(=O)Nc2ccccc2SC)c1OC,1.71%
10,COc1ccc(N2CCN(CCNS(=O)(=O)c3ccc(C(C)(C)C)cc3)CC2)cc1,0.34%
11,COCCNC(=O)c1ccc(-n2c(SCc3cccnc3)nc3ccccc3c2=O)cc1,-1.1%
12,CCOC(=O)Cn1c2c(n(-c3ccc(F)cc3)c1=O)C=C(c1ccccc1)[C@@H](C)C(C(=O)N(C)C1CCCCC1)=C2,-2.75%
13,Cc1ccc(NC(=O)C(=O)NCc2ccco2)c(C)c1,6.27%
14,CCc1ccc2oc(-c3ccc(N)cc3)nc2c1,15.5% (active)
15,Cc1cccc(OCC(=O)OCC(=O)Nc2ccc(Cl)cn2)c1,0.27%
16,Cc1cccc(OCC(=O)Nc2ccc(C(=O)O)cc2NC(=O)COc2cccc(C)c2)c1,-2.94%
17,OC(CCl)CCl,2.07%
18,O=S1(=O)c2c(cccc2N2CCSCC2)Oc2ccccc2CN1Cc1cn(Cc2ccc(F)cc2)nn1,-4.41%
19,O=C(CCc1ccccc1)Nc1nn[nH]n1,0.42%
20,O=C(CCOc1ccccc1)NCc1ccccc1,0.5%
21,Cc1ccc2nc(CN(C)C(=O)[C@@H](Cc3ccccc3)NC(=O)[C@H]3O[C@@H](n4ccc(=O)[nH]c4=O)[C@H](O)[C@@H]3O)[nH]c2c1,-0.28%
22,S=C1NC(c2ccccc2)=NCN1c1ccc(Br)cc1,4.34%
23,CC(=O)Nc1ccc(-c2nc3ccccc3o2)cc1,14.1% (active)

row,Compound,activation
1,COc1ccc(-c2c(NC(=O)c3ccco3)oc3ccc(Cl)cc3c2=O)cc1,0.05%
2,CC(C)Cc1cc(C(=O)NCCc2ccccc2)no1,13% (active)
3,COc1cccc(-c2nnc(SCCOc3ccc4c(C)cc(=O)oc4c3)o2)c1,-0.66%
4,COC(=O)c1ccc(COC(=O)C2CCN(S(=O)(=O)c3c(Cl)cccc3Cl)CC2)o1,-1.37%
5,COC(=O)[C@]12C[C@H](CC(=O)NCCC(C)C)C(=O)N(CCc3ccc(OC)c(OC)c3)C1=C[C@H](C(C)(C)C)O[C@@H]2C,0.69%
6,COc1ccc(CC(=O)NCc2nnc(SCC(=O)Nc3ncc(C)s3)n2C)cc1,3.07%
7,COc1ccccc1C(=O)N1O[C@]23C=C[C@]14C[C@@H](O)CC[C@]4(C)C2CC[C@]1(C)[C@@H]([C@H](C)/C=C/[C@H](C)C(C)C)CC[C@H]13 (stereo partly specified),-1.48%
8,Cc1ccc(N/C=C/C(=O)c2ccccc2)cc1C,19.8% (active)
9,CC(C)CNS(=O)(=O)CC1NCCc2ccccc21 (stereo unspecified),-0.34%
10,C=CC[C@]12C[C@@]3(O[C@H](c4ccc(C(F)(F)F)cc4)N=C3C[C@H](c3ccc(OC)cc3)[C@H]1C)N(C1CCN(Cc3ccccc3)CC1)C2=O,0.9%
11,c1ccc2[nH]c(-c3nc4ccccc4[nH]3)nc2c1,11.8% (active)
12,O=C(N/N=C/c1cccc2cccnc12)[C@H]1C[C@@H]1c1ccccc1,-1.03%
13,O=C(NCCCc1ccccc1)c1cc(COc2c(F)cccc2F)on1,4.73%
14,CCCNC(=O)Nc1ccc2c(c1)C(=O)N(C)[C@H]1CC[C@H](CC(=O)NCC3CCCCC3)O[C@@H]1CO2,2.46%
15,CCCCCCCCN1C(=O)[C@@H](CC(=O)NCc2ccccc2)C[C@@]2(C(=O)OC)C1=C[C@H](C(C)(C)C)O[C@@H]2C,-1.53%
16,COc1ccc(NC2=CC(=S)NC(C)(C)C2)cc1,1.03%
17,Cc1nc(N2CCOCC2)sc1C(=O)NN,-4.56%
18,O=S1(=O)c2ccc(Br)cc2OC[C@@H](Cc2ccccc2)N1Cc1cn(Cc2ccco2)nn1,-2.95%
19,Cc1ccc(-n2c(SCC(=O)Nc3ccc(S(=O)(=O)Nc4nccs4)cc3)nnc2-c2cccnc2)cc1,-1%
20,COc1ccc(N(CC(=O)NC(C)(C)C)C(=O)c2ccco2)cc1,0.5%
21,CC(=O)Nc1cccc(C(=O)OCN2C(=O)c3ccccc3C2=O)c1,-0.37%
22,Cc1ccccc1C(=O)N[C@H](C(=O)N1CCC[C@H]1C(=O)NCc1ccccc1)C(C)C,-1.35%
23,Cc1ccc(S(=O)(=O)NCc2cn3ccsc3n2)c(C)c1,-0.36%

row,Compound,activation
1,C=CCN1C(=O)[C@@H](CC(=O)N2CCN(C(=O)OCC)CC2)[C@]2(C(=O)OCC)CCCCC/C=C/12,-0.26%
2,CCNC(=S)NCC,-0.86%
3,CCOC(=O)c1ccc(CS(=O)c2ccc(Cl)cc2)o1 (stereo unspecified),-2.05%
4,CC(C)[C@H]1COCCS(=O)(=O)N1Cc1ccccc1-c1cccc2c1sc1ccccc12,2.06%
5,COc1cc(NC(=O)C2CCCN(S(=O)(=O)c3ccc(C(C)(C)C)cc3)C2)cc(OC)c1 (stereo unspecified),4.12%
6,CCCNC(=O)C1CC(=O)N(c2ccc(OCC(=O)Nc3cccc(C)c3C)cc2)C1 (stereo unspecified),0.77%
7,CN(CCNC(=O)c1cc2c(-c3ccccc3F)nn(C)c2s1)C1CCCCC1,4.97%
8,CC(C)n1c(=O)[nH]c2cc(C(=O)Nc3ccccc3)ccc21,13.3% (active)
9,O=C(Nc1ccc(F)cc1)c1cc2c(s1)CCCC2,10.8% (active)
10,C[N+](C)(C)CCNC(=O)c1c[nH]c2ccccc12,0.11%
11,CCCCOCC1CN(CCCC)S(=O)(=O)c2c(Oc3ccc(F)cc3)cccc2O1 (stereo unspecified),3.59%
12,O=C(N/N=C/c1sc(N2CCCCC2)nc1-c1cccs1)c1cccnc1,1.92%
13,CCOc1ccc(OCc2cccc(C(=O)N(CC)CC)c2)cc1,15.3% (active)
14,CC(=O)c1sc(N)nc1C,1.06% and 4.44%
15,CCC(=O)c1c(CC)c2n3c1=CC[C@H]3CC(Br)C=2 (stereo partly specified),-0.81%
16,COC(=O)c1ccccc1-n1cc(COC(=O)NCCc2ccccc2)nn1,0.71%
17,CCOC(=O)c1cn[nH]c1NC(=S)Nc1ccccc1,15.5% (active)
18,NS(=O)(=O)c1cc(C(=O)NCCOc2ccccc2)c(Cl)cc1Cl,-5.7%
19,CC1(c2nnc(-c3ccncc3)o2)CC(c2cccnc2)=NO1 (stereo unspecified),3.68%
20,COc1ccc(/C=N/Nc2ccccc2C(=O)O)cc1,12.8% (active)
21,Cn1c(N)c(C(=O)COC(=O)c2ccccc2NCc2ccco2)c(=O)n(C)c1=O,-0.34%
22,O=Cc1ccc(OCc2cn3ccccc3n2)cc1,12.9% (active)
23,COc1ccc2c(c1)O/C(=C\c1ccccc1O)C2=O,13% (active)

row,Compound,activation
1,COC(=O)[C@]12C[C@H](CC(=O)NCC34CC5CC(CC(C5)C3)C4)C(=O)N(Cc3ccc(Cl)cc3Cl)C1=C[C@H](COCc1ccccc1)O[C@@H]2C,1.95%
2,Cc1ccc(NC(=O)N2c3ccccc3SC2c2ccco2)c(C)c1 (stereo unspecified),-2.03%
3,COC(=O)c1ccccc1SC1CC(=O)N(c2cccc(C)c2)C1=O (stereo unspecified),-0.2%
4,CC(C)C(=O)NCc1cc(-c2ccc(Cl)cc2)no1,-0.54%
5,COc1ccc(Nc2ccc3ccccc3c2)cc1,18.4% (active)
6,CCC(=O)Nc1ccc2c(c1)C(=O)N(C)[C@@H]1CC[C@@H](CC(=O)NCCc3ccccc3)O[C@H]1CO2,0.93%
7,O=S(=O)(c1ccccc1)N1CCC(c2nc3ccccc3o2)CC1,-0.98%
8,CC1CN/C(=C\C(=O)c2ccc(Br)cc2)C(=O)N1 (stereo unspecified),10.5% (active)
9,O=c1oc(/C=C/c2ccccc2)nc2ccccc12,16% (active)
10,COc1ccc(OCC(=O)NN2Cc3ccccc3C2=N)cc1,1.16%
11,C=C1C(C(C)C)N(C)C2=NC(c3ccccc3)CC(=O)N12 (stereo unspecified),-2.06%
12,Cc1ccc(O)c(CCc2ccccc2)n1,1.33%
13,CCCC1CCC2(CCCN2CCOC(=O)NCc2ccccc2)CC1 (stereo unspecified),-0.9%
14,O=C(CNC(=O)c1ccc2ccccc2c1)Nc1ncccc1O,4.2%
15,CC(C)CNC(=O)OCc1cn(Cc2ccc(F)cc2)nn1,0.8%
16,c1ccc(-c2c[nH]c(-c3ccccc3)c2)cc1,11.8% (active)
17,CC(=O)c1ccc(N2Cc3ccccc3C2)cc1,12.2% (active)
18,Cc1ccc(-c2cn3cc(C)ccc3n2)cc1,-15.8%
19,CN(C)c1ccc(C=C2C(=O)OC3(CCCC3)OC2=O)cc1,11.1% (active)
20,COC(=O)C1CN(CC(C)C)CCS(=O)(=O)N1Cc1ccc(C)cc1 (stereo unspecified),-0.71%
21,Cc1ccc2nc(-c3ccc(Br)cc3)cn2c1,-6.8%
22,CCn1c(NC(=O)c2nn(C)cc2Br)nc2ccccc21,-4.58%
